Test results reported in PubChem BioAssay (NCATS).
Inconclusive results are not listed. Where a call stands in place of a potency, no number is given. Unmarked numbers belong to inactive results. The source made the active and inactive calls. Calls follow the shape of the dose curve; as a rule, active = well fitted curve in the direction sought with a large enough effect; inconclusive = small, poorly fitted or top-dose-only effect, or another doubt; inactive = no such curve, though single readings can be large; an effect the other way counts as inactive or inconclusive. Numbered stars: 1 amine (or outer) side, 2 acyl side, 3 side chain; on linkers, the order of the positions; unused ones are H or OH. Square brackets hold non-standard residues; d marks the D form. Peptide text beside a SMILES is read from it. * marks the point of attachment. ξ: configuration not given here. X9 = CCC(C)(N*)C(=O)C1CC[C@@H](C(=O)N[C@@H](Cc2ccccc2)C(=O)NCC(=O)O)N1; X8 = O=C([C@@H]1CC(O)CN1[*:1])[*:2]; aIle = CC[C@@H](C)[C@H](N)C(=O)O; Thr(3ξ) = CC(O)[C@H](N)C(=O)O; ξIva = CCC(C)(N)C(=O)O; Aib = CC(C)(N)C(=O)O

Experiments:
[1] = target: Cellular tumor antigen p53 (Homo sapiens) (UniProt P04637); experiment: Primary qHTS for small molecule compounds that upregulate eGFP-tagged delta133p53alpha (in N-terminal) cells. (AID 2060322); conditions: NCI-H358 eGFP-delta133p53alpha fluorescence, 24 h; activation: active compounds read high; also: nearly all actives have a fitted effect of over 75% in size; also: potency is read from the fitted curve at half-maximal effect;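 as to activation: cells pre-induced with doxycycline then dosed without doxycycline; series mostly up to about 56 µM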
Sequence of Cellular tumor antigen p53 (Homo sapiens) (P04637 whole entry, looked up): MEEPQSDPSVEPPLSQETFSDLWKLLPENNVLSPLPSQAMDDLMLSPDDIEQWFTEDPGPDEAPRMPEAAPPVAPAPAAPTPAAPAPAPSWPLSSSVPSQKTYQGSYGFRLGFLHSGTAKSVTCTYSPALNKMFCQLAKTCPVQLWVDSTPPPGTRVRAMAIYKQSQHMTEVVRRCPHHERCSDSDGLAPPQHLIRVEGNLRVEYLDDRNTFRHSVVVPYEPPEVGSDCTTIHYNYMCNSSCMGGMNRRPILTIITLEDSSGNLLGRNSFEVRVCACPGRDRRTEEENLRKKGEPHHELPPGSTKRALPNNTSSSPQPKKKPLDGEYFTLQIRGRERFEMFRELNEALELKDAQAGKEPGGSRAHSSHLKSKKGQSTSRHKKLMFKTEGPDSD
Method in brief: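 NCI-H358 cells pre-induced 24 h with 10 ng/ml doxycycline for eGFP-delta133p53alpha, plated dox-free and exposed 24 h at 37C to titrated compounds. Fixed, Hoechst-stained; gated GFP peak intensity by laser scanning cytometry, normalized to DMSO (0%) and 57.5 uM 5-azacytidine (100%).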

[2] = target: Aldehyde dehydrogenase, mitochondrial (Homo sapiens) (UniProt P05091); experiment: qHTS for Inhibitors of the Aldehyde Dehydrogenase Family (ALDH2) Primary screen (AID 2061308); also: nearly all actives have a fitted effect of over 55% in size
[3] = target: Retinaldehyde dehydrogenase 3 (Homo sapiens) (UniProt P47895); experiment: qHTS for Inhibitors of the Aldehyde Dehydrogenase Family (ALDH1A3) Primary screen (AID 2061315)

SMILES | activation [1] | Potency [2] | Potency [3] | activity change, negative = inhibition [2] | activity change, negative = inhibition [3] | Potency [1]
C[C@@H]1O[C@@H](OC[C@H]2O[C@@H](OCC3CCC4CC3C4(C)C)[C@H](O)[C@@H](O)[C@@H]2O)[C@H](O)[C@H](O)[C@H]1O (some centres undefined) | 16.1% | inactive | inactive |  |  | 
Cc1cc2c(F)c(Oc3ncnn4cc(OCC(C)O)c(C)c34)ccc2[nH]1 (centres undefined) | -26.8% | inactive | inactive |  |  | 
C[C@@H]1O[C@@H](O[C@H]2[C@H](OC(=O)[C@]34CCC(C)(C)C[C@H]3C3=CCC5[C@@]6(C)CC[C@H](O[C@@H]7O[C@H](C(=O)O)[C@@H](O)[C@H](O)[C@H]7O[C@@H]7O[C@H](CO)[C@H](O)[C@H](O)[C@H]7O)[C@@](C)(C=O)C6CC[C@@]5(C)[C@]3(C)C[C@H]4O)O[C@H](C)[C@H](O[C@@H]3O[C@H](C)[C@H](O)[C@H](O)[C@H]3O)[C@@H]2O)[C@H](O)[C@H](O)[C@H]1O[C@@H]1OC[C@@H](O)[C@H](O[C@@H]2O[C@H](CO)[C@@H](O)[C@H](O)[C@H]2O)[C@H]1O (some centres undefined) | -6.87% |  |  | -7.78% [at 11.2 µM] | -11.5% [at 11.2 µM] | 
CC1CCN(C(=O)CC#N)CC1N(C)c1ncnc2[nH]ccc12 (centres undefined) | 1.79% | inactive | inactive |  |  | 
CCOc1ncc(S(=O)(=O)N2CCN(CC)CC2)cc1-c1nc2c(CC)n(CCOC)nc2c(=O)[nH]1 | -9.07% | inactive | inactive |  |  | 
CC1=CC(=O)CC(C)(C)[C@@]1(O)CC[C@@H](C)O[C@@H]1O[C@H](CO)[C@@H](O)[C@H](O)[C@H]1O | 29.5% | inactive | inactive |  |  | 
CC(=O)NC1CC(=O)C23C(=O)NC(Cc4c[nH]c5ccccc45)C2C(C)=C(C)C(O)C3/C=C/CC(C)/C=C(/C)C(O)C1O (centres undefined) | 8.93% | inactive | inactive |  |  | 
CC[C@@H](C)[C@H](N)C(=O)N1Cc2ccccc2C1 | 3.82% | inactive | inactive |  |  | 
CCOc1ccc(-c2cc(NC(=O)c3c(F)cccc3F)c(C(=O)O)s2)cc1 | 15.7% | inactive | inactive |  |  | 
C=C(C)C1CCC2(C(=O)O[C@@H]3O[C@H](CO[C@@H]4O[C@H](CO)[C@@H](O)[C@H](O)[C@H]4O)[C@@H](O)[C@H](O[C@@H]4O[C@@H](C)[C@H](O)[C@@H](O)[C@H]4O)[C@H]3O)CCC3(C(=O)O)C(CCC4C5(C)CCC(O)C(C)(C)C5CCC43C)C12 (some centres undefined) | -13.7% | inactive | inactive |  |  | 
Cc1nc2c(C(F)(F)F)cccc2nc1-c1ccc(-c2cccc(S(C)(=O)=O)c2)cc1 | -2.68% | inactive | inactive |  |  | 
CC/C=C\C[C@H]1C(=O)C=C[C@@H]1CCCCCCCC(=O)O | -8.93% | inactive | inactive |  |  | 
CC1(C)COC(=O)[C@@H]1O[C@@H]1O[C@H](CO)[C@@H](O)[C@H](O)[C@H]1O | -11.6% | inactive | inactive |  |  | 
CCNC(=O)[C@@H]1CCCN1C(=O)[C@H](CCCN=C(N)N)NC(=O)[C@H](CC(C)C)NC(=O)[C@@H](CC(C)C)NC(=O)[C@H](Cc1ccc(O)cc1)NC(=O)[C@H](CO)NC(=O)[C@H](Cc1c[nH]c2ccccc12)NC(=O)[C@H](Cc1cnc[nH]1)NC(=O)[C@@H]1CCC(=O)N1 | 7% | inactive | inactive |  |  | 
O=C(/C=C/c1ccc(O)cc1)OCC1=C[C@@H](O)[C@@H]2C=CO[C@@H](O[C@@H]3O[C@H](CO)[C@@H](O)[C@H](O)[C@H]3O)[C@H]12 | -9.16% | inactive | inactive |  |  | 
O=C(/C=C/c1ccc(O)cc1)OCC1OC(O)C(OC2OC(CO)C(O)C(O)C2O)C(O)C1O (centres undefined) | -13% | inactive | inactive |  |  | 
CC(=O)O[C@H]1C[C@@H]2[C@]3(CC[C@]4(C)[C@@H](C5(C)CCC(C(C)(C)O)O5)[C@@H](O)C[C@@]24C)C[C@@]32CC[C@H](O[C@@H]3OC[C@@H](O)[C@H](O)[C@H]3O)C(C)(C)[C@H]12 (some centres undefined) | -4.46% | inactive | inactive |  |  | 
CC(C)(O)C1CCC2(C)CCCC(C)(O)C2C1 (centres undefined) | 2.68% | inactive | inactive |  |  | 
COc1nc2sc(C(=O)NC3CC3)c(N)c2c(C)c1Cl | -6.33% | inactive | inactive |  |  | 
COc1cc(NC(=O)c2cccc(-n3cc(NC(=O)Nc4cccc(C)c4)cn3)c2)cc(OC)c1OC |  | inactive | inactive |  |  | 23.9 µM (active)
C=C1CC23CCC4[C@@](C)(CCC[C@@]4(C)C(=O)O)C2CCC1C3 (some centres undefined) | 6.25% | inactive | inactive |  |  | 
CCCC(=O)C1(c2ccccc2)CCN(C(=O)[C@@H](Cc2ccc(OC)cc2)NC(=O)[C@@H](N)Cc2cncn2C)CC1 | 4.3% | inactive | inactive |  |  | 

SMILES | activation [1] | Potency [2] | Potency [3] | activity change, negative = inhibition [2] | activity change, negative = inhibition [3] | Potency [1]
COc1c(O[C@@H]2O[C@H](CO)[C@@H](O)[C@H](O)[C@H]2O)c(CCC(=O)O)cc2ccoc12 | -7.63% | inactive | inactive |  |  | 
CC[C@@H](C)[C@H](NC(=O)C(C)(C)NC(=O)[C@H](CCC(N)=O)NC(=O)C(C)(CC)NC(=O)[C@H](Cc1c[nH]c2ccccc12)NC(C)=O)C(=O)N[C@H](C(=O)NC(C)(C)C(=O)N[C@@H](CC(C)C)C(=O)NC(C)(C)C(=O)N1CCC[C@H]1C(=O)N[C@@H](CCC(N)=O)C(=O)NC(C)(C)C(=O)N1CC(O)C[C@H]1C(=O)NC(C)(CC)C(=O)C1CC[C@@H](C(=O)N[C@@H](Cc2ccccc2)C(=O)NCC(=O)O)N1)C(C)O (some centres undefined) (Ac-W[ξIva]Q[Aib][aIle][Thr(3ξ)][Aib]L[Aib]PQ[Aib][X8]-X9) | 3.57% |  |  | -2.86% [at 11.2 µM] | 18.1% [at 11.2 µM] | 
Cc1cc(C(=O)N2Cc3cnn(C)c3Nc3ccccc32)ccc1CNC(=O)N1CCN(Cc2cc(O)cc(O)c2)CC1 | -7.16% | inactive | inactive |  |  | 
CC1(CO)CCCC2(C)C1C(OC(=O)c1ccccc1)C=C1C(=O)OCC12O (centres undefined) |  | inactive | inactive |  |  | 20.9 µM (active)
Cc1sc2c(c1C)C(c1ccc(Cl)cc1)=N[C@H](CC(=O)NCCCCNC(=O)COc1cccc3c1C(=O)N([C@H]1CCC(=O)NC1=O)C3=O)c1nnc(C)n1-2 |  | inactive | inactive |  |  | 1.69 µM (active)
CC(C)(C)CCN1C[C@@H]2C(CNC(=O)c3cc(Cl)cc(Cl)c3)[C@@H]2C1 (some centres undefined) | 26.3% | inactive | inactive |  |  | 
COc1ccc([C@@]2(O)c3c(ccc(CC=C(C)C)c3O)NC(=O)[C@@H]2OC)cc1 | -19.1% | inactive | inactive |  |  | 
C/C=C(\C)C(=O)OC[C@H]1O[C@H](O[C@H]2O[C@H](CO)[C@@H](OC(=O)/C(C)=C/C)[C@H](O)[C@H]2O[C@@H]2O[C@H](CO)[C@@H](O)[C@H](O)[C@H]2O)[C@H](O[C@@H]2O[C@H](CO)[C@@H](O)[C@H](O)[C@H]2O)[C@@H](O)[C@@H]1O | -4.46% | inactive | inactive |  |  | 
C/C1=C\CC[C@]2(C)O[C@H]2C(=O)c2c(C)coc2C1 | 20.5% | inactive | inactive |  |  | 
C[C@@H]1C[C@@H](O)[C@@]23CO[C@]2(CO)CCC[C@@H]3[C@@]12C[C@@H](c1ccoc1)OC2=O | 24.4% | inactive | inactive |  |  | 
N#Cc1ccc2ncnc(NCCc3ccccc3)c2c1 | -3.57% | inactive | inactive |  |  | 
CC(=O)O[C@H]1[C@@]2(O)C[C@H](C)[C@H](OC(=O)c3ccccc3)[C@@H]2[C@@H](OC(=O)CO)[C@]2(OC(C)=O)C[C@H]3C(=O)C(C)(C)C[C@@H]3[C@@]1(C)[C@H]2OC(C)=O | -6.25% | inactive | inactive |  |  | 
CC(C)=CC[C@H]1O[C@]2(O)C([C@H]3CCC4[C@@]5(C)CC[C@H](O[C@@H]6O[C@H](CO)[C@H](O)[C@H](O[C@@H]7O[C@H](CO)[C@@H](O)[C@H](O)[C@H]7O)[C@H]6O[C@@H]6O[C@@H](C)[C@H](O)[C@@H](O)[C@H]6O)C(C)(C)C5CC[C@@]4(C)[C@]3(C)[C@H]2O)[C@@]1(C)O (some centres undefined) | 17.6% | inactive | inactive |  |  | 
CCCCn1c(-c2ccccc2)nc(-c2ccccc2)c1CN(Cc1ccc2c(c1)OCO2)Cc1ccc2c(c1)OCO2 | -10% | inactive | inactive |  |  | 
COc1ccc(C2OCC3C(c4cc(OC)c5c(c4)OCO5)OCC23)cc1OC (centres undefined) | -8.4% | inactive | inactive |  |  | 
Cc1noc(-c2ccc(-c3ccc(CC(=O)O)cc3)cc2)c1NC(=O)O[C@H](C)c1ccccc1 | -1.79% | inactive | inactive |  |  | 
CC1(C)SC2C(NC(=O)[C@H](C(=O)O)c3ccsc3)C(=O)N2C1C(=O)O (some centres undefined) | 3.67% | inactive | inactive |  |  | 
O=c1c2cccnc2n(-c2cccc([N+](=O)[O-])c2)c(=O)n1Cc1ccncc1 | -20% | inactive | inactive |  |  | 
C=C1C(=O)O[C@@H]2/C=C(\C)C(=O)/C=C/[C@](C)(O)C[C@@H](OC(=O)C(C)C)[C@@H]12 |  | inactive | inactive |  |  | 2.95 µM (active)
C=C[C@@](C)(CCC=C(C)C)O[C@@H]1O[C@H](CO[C@@H]2OC[C@H](O)[C@H](O)[C@H]2O)[C@@H](O)[C@H](O)[C@H]1O | -11.5% | inactive | inactive |  |  | 
C=CC[N+]1([C@H]2C[C@H]3[C@@H]4CC[C@H]5C[C@H](OC(C)=O)[C@@H](N6CCCCC6)C[C@]5(C)[C@H]4CC[C@]3(C)[C@H]2OC(=O)CC)CCCCC1 | -3.67% | inactive | inactive |  |  | 
